According to PubChem BioAssay AID1159580 (chemical genetic matrix, 2015):
The whole screen tested about 5,500 compounds, of which about 2,000 (36%) were called active. About 18% were inconclusive and are not listed. Cut-off read from the data, not from the text of the source: active = normalized growth mostly below about 0.91 (no sharp cut-off); inconclusive = no clear call, values can overlap the other calls; inactive = mostly above about 0.92. This is one part of the list.

Assay: chemical genetic growth profiling, strain panel (AID 1159580);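 note: tested at 20 µM; growth read once vehicle control cultures reached saturation at 30 °C; 1 = growth at the plate median or of vehicle wells; lower values mean less growth of the strain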
Settings: growth OD

Measured: normalized growth

COc1cc(-c2coc3cc(OC)c(OC)c(OC)c3c2=O)cc(OC)c1OC
inactive: S. cerevisiae deletion strains, locus YJR066W, strain TOR1, active compounds read low 0.99 | S. cerevisiae deletion strains, locus YJR075W, strain HOC1, active compounds read low 0.975 | S. cerevisiae deletion strains, locus YKL009W, strain mrt4, active compounds read low 0.98 | S. cerevisiae deletion strains, locus YKL068W, active compounds read low 0.988 | S. cerevisiae deletion strains, locus YKL085W, strain MDH1 (second series), active compounds read low 0.973 | S. cerevisiae deletion strains, locus YKL085W, strain MDH1, active compounds read low 0.973 | S. cerevisiae deletion strains, locus YKL160W, strain elf1, active compounds read low 0.994 | S. cerevisiae deletion strains, locus YKR001C, strain vps1, active compounds read low 1.02 | S. cerevisiae deletion strains, locus YKR026C, strain gcn3, active compounds read low 0.997 | S. cerevisiae deletion strains, locus YKR091W, strain srl3, active compounds read low 1 | S. cerevisiae deletion strains, locus YLL001W, strain dnm1, active compounds read low 0.96 | S. cerevisiae deletion strains, locus YLL026W, active compounds read low 0.996 | S. cerevisiae deletion strains, locus YLL041C, strain sdh2, active compounds read low 0.996 | S. cerevisiae deletion strains, locus YLR027C, strain aat2, active compounds read low 1.01 | S. cerevisiae deletion strains, locus YLR039C, strain RIC1, active compounds read low 1 | S. cerevisiae deletion strains, locus YLR058C, strain SHM2, active compounds read low 0.99 | S. cerevisiae deletion strains, locus YLR102C, strain apc9, active compounds read low 1 | S. cerevisiae deletion strains, locus YLR113W, strain HOG1, active compounds read low 0.98 | S. cerevisiae deletion strains, locus YLR221C, strain rsa3, active compounds read low 0.997 | S. cerevisiae deletion strains, locus YLR258W, strain gsy2, active compounds read low 0.989 | S. cerevisiae deletion strains, locus YLR262C, strain YPT6 (second series), active compounds read low 0.972 | S. cerevisiae deletion strains, locus YLR262C, strain YPT6, active compounds read low 1.01 | S. cerevisiae deletion strains, locus YLR268W, strain sec22, active compounds read low 1.03 | S. cerevisiae deletion strains, locus YLR320W, strain mms22, active compounds read low 1.01 | S. cerevisiae deletion strains, locus YLR330W, strain CHS5, active compounds read low 0.998 | S. cerevisiae deletion strains, locus YLR342W, strain FKS1 (second series), active compounds read low 1.08 | S. cerevisiae deletion strains, locus YLR342W, strain FKS1, active compounds read low 1.01 | S. cerevisiae deletion strains, locus YLR357W, strain rsc2, active compounds read low 0.953 | S. cerevisiae deletion strains, locus YLR370C, strain arc18, active compounds read low 0.997 | S. cerevisiae deletion strains, locus YLR371W, strain rom2, active compounds read low 1.01 | S. cerevisiae deletion strains, locus YLR384C, strain iki3, active compounds read low 0.982 | S. cerevisiae deletion strains, locus YLR418C, strain cdc73, active compounds read low 0.984 | S. cerevisiae deletion strains, locus YML016C, strain PPZ1, active compounds read low 1 | S. cerevisiae deletion strains, locus YML032C, strain rad52, active compounds read low 1.01 | S. cerevisiae deletion strains, locus YML120C, strain ndi1, active compounds read low 0.997 | S. cerevisiae deletion strains, locus YML124C, strain tub3, active compounds read low 0.989 | S. cerevisiae deletion strains, locus YMR058W, strain fet3, active compounds read low 1.01 | S. cerevisiae deletion strains, locus YMR078C, strain ctf18, active compounds read low 1.01 | S. cerevisiae deletion strains, locus YMR125W, strain sto1, active compounds read low 0.992 | S. cerevisiae deletion strains, locus YMR129W, active compounds read low 0.989 | S. cerevisiae deletion strains, locus YMR205C, strain PFK2, active compounds read low 1.01 | S. cerevisiae deletion strains, locus YMR223W, strain ubp8, active compounds read low 0.998 | S. cerevisiae deletion strains, locus YMR231W, strain pep5, active compounds read low 0.987 | S. cerevisiae deletion strains, locus YMR307W, strain GAS1, active compounds read low 1.13 | S. cerevisiae deletion strains, locus YNL067W, strain RPL9B, active compounds read low 0.973 | S. cerevisiae deletion strains, locus YNL071W, strain lat1, active compounds read low 1 | S. cerevisiae deletion strains, locus YNL183C, strain NPR1, active compounds read low 0.984 | S. cerevisiae deletion strains, locus YNL209W, strain ssb2, active compounds read low 1 | S. cerevisiae deletion strains, locus YNL233W, strain BNI4, active compounds read low 0.982 | S. cerevisiae deletion strains, locus YNL248C, strain rpa49, active compounds read low 0.983 | S. cerevisiae deletion strains, locus YNL250W, strain rad50, active compounds read low 0.944 | S. cerevisiae deletion strains, locus YNL271C, strain bni1, active compounds read low 0.995 | S. cerevisiae deletion strains, locus YNL298W, strain CLA4, active compounds read low 0.996 | S. cerevisiae deletion strains, locus YNL307C, strain MCK1, active compounds read low 1 | S. cerevisiae deletion strains, locus YNL322C, strain KRE1 (second series), active compounds read low 0.998 | S. cerevisiae deletion strains, locus YNR049C, strain mso1, active compounds read low 1 | S. cerevisiae deletion strains, locus YNR052C, strain pop2, active compounds read low 0.977 | S. cerevisiae deletion strains, locus YOL012C, strain htz1 1.11 | S. cerevisiae deletion strains, locus YOL147C, strain pex11, active compounds read low 0.998 | S. cerevisiae deletion strains, locus YOR001W, strain rrp6, active compounds read low 0.997 | S. cerevisiae deletion strains, locus YOR061W, strain CKA2, active compounds read low 1.01 | S. cerevisiae deletion strains, locus YOR069W, strain VPS5, active compounds read low 0.989 | S. cerevisiae deletion strains, locus YOR070C, strain gyp1, active compounds read low 0.991 | S. cerevisiae deletion strains, locus YOR080W, strain dia2, active compounds read low 0.995 | S. cerevisiae deletion strains, locus YOR083W, strain WHI5, active compounds read low 0.996 | S. cerevisiae deletion strains, locus YOR106W, strain vam3, active compounds read low 0.988 | S. cerevisiae deletion strains, locus YOR136W, strain idh2, active compounds read low 0.993 | S. cerevisiae deletion strains, locus YOR144C, strain elg1, active compounds read low 0.997 | S. cerevisiae deletion strains, locus YOR184W, strain ser1, active compounds read low 1.08 | S. cerevisiae deletion strains, locus YOR231W, strain MKK1, active compounds read low 1.04 | S. cerevisiae deletion strains, locus YOR265W, strain rbl2, active compounds read low 1.01 | S. cerevisiae deletion strains, locus YOR270C, strain vph1, active compounds read low 1.01 | S. cerevisiae deletion strains, locus YOR290C, strain snf2, active compounds read low 1.01 | S. cerevisiae deletion strains, locus YOR316C, strain cot1, active compounds read low 0.99 | S. cerevisiae deletion strains, locus YPL051W, strain arl3, active compounds read low 0.994 | S. cerevisiae deletion strains, locus YPL055C, strain LGE1, active compounds read low 1.03 | S. cerevisiae deletion strains, locus YPL078C, strain atp4, active compounds read low 0.998 | S. cerevisiae deletion strains, locus YPL106C, strain sse1, active compounds read low 0.984 | S. cerevisiae deletion strains, locus YPL240C, strain hsp82, active compounds read low 1 | S. cerevisiae deletion strains, locus YPL256C, strain CLN2, active compounds read low 1.03 | S. cerevisiae deletion strains, locus YPR119W, strain clb2, active compounds read low 0.975 | S. cerevisiae deletion strains, locus YPR141C, strain kar3, active compounds read low 0.972 | S. cerevisiae deletion strains, locus YPR163C, strain tif3, active compounds read low 1 | S. cerevisiae deletion strains, locus YPR167C, strain met16, active compounds read low 0.995 | S. cerevisiae deletion strains, strain wtn01, active compounds read low 1.03 | S. cerevisiae strains, strain wild type, active compounds read low 1.02
